TcdB GH inh – blocks C. difficile toxin B glycohydrolase activity. P18177. TcdB glycohydrolase enzymatic assay, plate reader. inhibition, % at 9.99 µM. hit rate 0.24% among 350,000. AID 652162; in the data active = inhibition above about 10%
MazEF act – MazEF (E. coli) toxin RNase activation. activation, % at 20 µM. FAM/BHQ RNA-DNA oligo cleavage fluorescence, 5 h. hit rate 0.32% among 350,000; in the data active = activation above about 50%
Target sequence (P0AE70 whole entry, looked up): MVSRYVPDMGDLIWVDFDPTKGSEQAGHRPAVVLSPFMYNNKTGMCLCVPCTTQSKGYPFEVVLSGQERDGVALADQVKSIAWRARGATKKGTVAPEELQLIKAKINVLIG
Sa RN4220 lethal – kills Staphylococcus aureus RN4220. S. aureus RN4220 growth, OD600, 16 h. inhibition, % (no concentration beside the values). hit rate 0.33% among 330,000; in the data active = inhibition above about 85%;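 note: plate controls were untreated cells for no effect and reference antibiotic for full effect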
Mtb hypoxia inh – Mtb hypoxia fluorescent reporter inhibition; M. tuberculosis hypoxia-regulated fluorescent reporter, fluorescence; fluorescence inhibition, % (test concentration not listed); hit rate 0.1% among 300,000; AID 1159583; in the data active = fluorescence inhibition mostly above about 23%, no sharp cut-off; inactive = mostly below about 17%
PfHsp40 yeast – rescue of PfHsp40-mediated yeast toxicity; S. cerevisiae expressing PfHsp40, growth rescue, ATP luminescence; hit rate 0.68% among 340,000; growth rescue, % at 12.5 µM; in the data active = growth rescue above about 28%, passing the limit was not always enough;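 note: yeast W303a lacking pdr1 and pdr3 grown in galactose medium; growth measured after three days at 30 °C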
ugtP null kill – kills S. aureus RN4220 lacking UgtP. S. aureus RN4220 ugtP deletion, OD600 growth, 16 h. growth inhibition, % (concentration not given with the values). hit rate 0.54% among 330,000; in the data active = growth inhibition above about 68%;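 note: plate controls were untreated wells for no effect and antibiotic for full effect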
* = called active by the depositor; ? = inconclusive; nt = no result shown; + = active, no number. Hits are enriched below; roughly 1.3% of the tested compounds scored in any of these assays.

SMILES | TcdB GH inh | MazEF act | Sa RN4220 lethal | Mtb hypoxia inh | PfHsp40 yeast | ugtP null kill
Cc1ccc(SCCC(=O)NN=Cc2cccnc2)cc1 | nt | nt | 0.0 | 1.7 | nt | 9.8
Cc1cccc(-c2ccc([C@@H]3[C@@H](CO)N4C(=O)CN(C(=O)Cc5ccccn5)C[C@@H]34)cc2)c1 | -0.3 | nt | nt | nt | nt | nt
CCn1cc(C(=O)O)c(=O)c2ccc(C)nc21 | 0.8 | 2.2 | 0.2 | 2.7 | 12.4 | 66.5
Cc1cc(C(=O)NN=Cc2cc(Br)cc([N+](=O)[O-])c2O)c2ccccc2n1 | nt | nt | 7.3 | 3.5 | nt | -4.2
CCn1cc(C(=O)O)c(=O)c2cnc(N3CCN(C(=S)NC(=O)c4ccc(F)c(F)c4)CC3)nc21 | 1.2 | 6.0 | 10.8 | -6.0 | -1.2 | 14.0
COc1cccc(NC(=S)NCCC(c2ccccc2)c2ccccc2)c1 | nt | -4.0 | -8.9 | nt | 2.6 | 11.4
Oc1[nH]c2ccccc2c1N=Nc1ccc(F)cc1 | 0.7 | + | 0.3 | 8.9 | 0.6 | -25.9
CCCCn1c(=S)[nH]c2c(=O)n(C)c(=O)n(C)c21 | 52.4* | -12.1 | nt | nt | nt | nt
CCOc1cc(C=Nn2cnnc2)ccc1O | nt | nt | 7.1 | 9.1 | nt | 15.7
O=C(/C=C/c1ccco1)NC(=S)Nc1ccccc1 | 0.7 | 7.2 | 2.2 | 6.2 | 5.2 | 92.9*
O=C(O)C1=C[C@@H](c2ccc3c(c2)Cc2ccccc2-3)C[C@@H](OCc2ccc(CO)cc2)O1 | 0.1 | nt | nt | nt | nt | nt
CC1C/C(=C/c2ccncc2)C(=O)/C(=C/c2ccncc2)C1 (configuration not stated) | 0.1 | -0.1 | 7.5 | nt | 50.5* | -2.7
O=C(C[C@@H]1C[C@H]2c3cc(NC(=O)Nc4ccc(C(F)(F)F)cc4)ccc3O[C@H]2[C@H](CO)O1)NCc1ccc(Cl)cc1 | -1.5 | nt | nt | nt | nt | nt
C[C@@H]1CN([C@@H](C)CO)S(=O)(=O)c2ccc(-c3cncnc3)cc2O[C@H]1CN(C)C(=O)Cc1ccccc1 | -1.6 | nt | nt | nt | nt | nt
CSc1nc(Cl)c(Cc2ccc(OC(C)C)cc2)c(N(C)C)n1 | 1.4 | 0.2 | -13.0 | 5.5 | 1.1 | 93.9*
FC(F)Sc1ccc(NC(=S)NC2CCCCC2)cc1 | nt | -10.1 | -2.0 | 5.4 | 0.2 | -29.0
Cc1c(NC(=O)COC(=O)c2cc(-c3cccc4ccccc34)nc3ccccc23)c(=O)n(-c2ccccc2)n1C | nt | 61.6* | nt | nt | 1.1 | nt
C[C@@H]1CN([C@@H](C)CO)C(=O)Cc2cc(NC(=O)Cc3cn(C)c4ccccc34)ccc2O[C@@H]1CN(C)C(=O)Nc1ccc2c(c1)OCO2 | -1.1 | nt | nt | nt | nt | nt
CCCC1CC(C)(c2csc(Nc3ccc(OCC)cc3)n2)OC1=O (configuration not stated) | 0.0 | 6.8 | -6.2 | nt | 50.0* | -4.7
COc1ccc2oc(=NO)c(C(=O)Nc3ccc(C)cc3)cc2c1 | nt | nt | 16.1 | 10.7 | nt | -0.9
[N-]=[N+]=NCCCNC(=O)Nc1ccccc1 | 0.2 | nt | nt | nt | nt | nt
O=C1COc2ccc(S(=O)(=O)N3CCN(c4cccc(Cl)c4)CC3)cc2N1 | 0.5 | -11.5 | 0.8 | -11.0 | 53.4* | 3.7
Cc1nn(C)c2ncc(C(=O)c3cc(F)ccc3O)cc12 | nt | 0.9 | -0.1 | nt | 0.3 | 8.3
CC(C)=CCN1CCN(CC#Cc2ccccc2)CC1CCO (configuration not stated) | 0.3 | 3.4 | 3.8 | 11.5 | 0.2 | 10.7
O=C(Nc1ccc(Cl)c(Cl)c1)C1CC(=O)N(c2ccc(Br)cc2)C1 (configuration not stated) | nt | 10.3 | 32.3 | 1.4 | 31.2* | 7.3
SMILES | TcdB GH inh | MazEF act | Sa RN4220 lethal | Mtb hypoxia inh | PfHsp40 yeast | ugtP null kill
NC1=NCC(c2ccccc2)N1CCc1cccc(F)c1 (configuration not stated) | nt | nt | -0.2 | -11.2 | nt | -0.2
COc1cc(CCCN2C(N)=NCC2Cc2ccc(O)cc2)cc(OC)c1OC (configuration not stated) | nt | nt | 2.3 | -3.9 | nt | -1.0
C[C@@H]1CCCCO[C@@H](CN(C)C(=O)Nc2ccc3c(c2)OCO3)[C@H](C)CN([C@@H](C)CO)C(=O)c2cc(NC(=O)CCCN(C)C)ccc2O1 | 1.7 | nt | nt | nt | nt | nt
Nc1nc(N)c2cc([N+](=O)[O-])ccc2n1 | 0.3 | 11.6 | 0.4 | 5.7 | 0.4 | 32.8
O=C(Nc1ccc(C(=O)N2CCOCC2)cc1)c1cnn2c(C(F)F)cc(-c3ccccc3)nc12 | 0.4 | 66.3* | 2.1 | 0.2 | 0.7 | -4.7
O=C(O)c1ccc(NN=Cc2cccc(C(F)(F)F)c2)cc1 | nt | nt | -1.2 | 3.8 | nt | 15.9
CC(C)Oc1cccc(C(=O)NC(=S)Nc2ccc(N3CCN(C)CC3)cc2)c1 | 0.0 | 9.0 | 5.8 | 17.9 | -1.2 | 97.7*
COC1C(OC(N)=O)C(O)C(Oc2ccc3c(O)c(NC(=O)c4ccc(O)c(CC=C(C)C)c4)c(=O)oc3c2C)OC1(C)C (configuration not stated) | nt | nt | 99.7* | nt | nt | 98.8*
O=S(=O)(Nc1cccc(-c2nc3cccnc3s2)c1)c1ccc2c(c1)CCCC2 | 1.6 | 1.5 | 16.0 | 8.8 | -1.1 | 92.9*
Cn1c(-c2ccccc2)c(C(=O)CCl)c2ccccc21 | 1.3 | -9.9 | 27.3 | 14.7 | 1.6 | 8.9
C[C@@H]1CN([C@@H](C)CO)C(=O)c2cccc(NS(C)(=O)=O)c2O[C@@H]1CN(C)S(=O)(=O)c1ccccc1 | -14.3 | nt | nt | nt | nt | nt
N#CC(=NNc1ccc(Cl)cc1)C(=O)c1ccsc1 | nt | nt | 99.7* | 12.9 | nt | 99.0*
Cc1ccc(NC(=S)NC(=O)C2CCCC2)c(Br)c1 | 1.1 | 1.8 | 6.8 | -6.0 | 118.8* | 93.1*
S=c1[nH]nc(-c2ccccn2)n1N=Cc1cccc2ccccc12 | nt | nt | 6.0 | 7.4 | nt | -2.0
COC(=O)c1cn(CCNC(=O)Nc2ccccc2)nn1 | 0.0 | nt | nt | nt | nt | nt
O=C(C=Cc1ccccc1)Nc1ccc(NC(=O)c2ccco2)cc1 | nt | nt | 2.3 | 0.4 | nt | 0.2
CC(=O)C1=C(c2ccc(Br)cc2)C(=O)c2ccccc2C1=O | nt | 1.5 | 97.2* | 2.7 | ? | 96.7*
CON/C=C(\C=Nc1ccc(F)cc1)c1ncc(C(F)(F)F)cc1Cl | nt | 1.0 | -3.1 | 13.3 | 1.6 | 91.8*
CSc1nc(-c2ccc(Cl)cc2Cl)[nH]c(=O)c1C#N | 12.6* | -2.6 | 51.3 | 10.9 | 0.5 | 19.0
COc1ccc2c3c([nH]c2c1)[C@H](CO)N(C(=O)C1CC1)CC31CN(C)C1 | -0.6 | nt | nt | nt | nt | nt
O=C1CN(Cc2ccc(F)cc2)C[C@@H]2[C@@H](c3ccc(-c4ccccc4F)cc3)[C@H](CO)N12 | -1.4 | nt | nt | nt | nt | nt
CCOC(=O)c1cnc(-n2nc(C)cc2C)nc1NC1CCCC1 | 1.7 | 4.1 | nt | nt | 163.0* | nt
CC1=NN(C(N)=S)C(=O)C1N=Nc1ccc(Cl)cc1 (configuration not stated) | 0.2 | -3.8 | -2.2 | 7.9 | -1.2 | 4.0
CCC(C)C(C(=O)N1CCNCC1)n1cc(CCC(=O)O)nn1 (configuration not stated) | nt | nt | -3.9 | -4.6 | nt | -8.2
CCOC(=O)CSC1=NC(=O)/C(=C\c2ccc(OC(C)=O)cc2)S1 | nt | 64.9* | -3.5 | 4.1 | 0.7 | 6.5
CN1OC[C@@H]2CN(C(=O)C(C)(C)C)[C@H](c3cccc(Br)c3)C[C@@H]21 | 1.3 | 52.7* | nt | nt | -1.3 | nt
CCCCN(C(=O)c1oc2ccc(OCC)cc2c1C)c1c(N)n(CCCC)c(=O)[nH]c1=O | 1.5 | -12.2 | nt | nt | 0.9 | nt
O=C(Nc1cccc(Cl)c1)c1cc(N=Nc2ccc([N+](=O)[O-])cc2Cl)ccc1O | 1.5 | 2.1 | 94.4* | 70.1* | -0.9 | 99.6*
CC(CC(=O)Nc1c(C)cc(C)cc1C)=NNC(=O)c1cnccn1 | nt | nt | 4.1 | 3.8 | nt | 6.1

Screens as filed in PubChem BioAssay.
